In the OligoGym collection one finds sensor-assay potency score (higher = more potent) data, which are given here for 39 sequences.
Note: reference of the scale not given here.

The first experiment addresses CBWD1. The experiment can be described thus: pooled miR-30 sensor sort-seq; sequence = guide strand. The note with it: shRNA.
On to AAGCAACTTGTCTAGTAGCTTC, for which the sensor-assay potency score (higher = more potent) is -0.327. TACATCTTCTTCTGGAACCAGG: the sensor-assay potency score (higher = more potent) was -0.734. Consider TTCTTCTGGAACCAGGTCTGTT, for which the sensor-assay potency score (higher = more potent) is -0.933.

In a further experiment the target is CBWD2. Described as above. Conditions: shRNA.
For TATTTTGAATCCACTATAGTTA, the sensor-assay potency score (higher = more potent) is -0.411. TTATGGATCTAATTGTCGCTCT showed a sensor-assay potency score (higher = more potent) of 0.237. With TTTATGGATCTAATTGTCGCTC, the sensor-assay potency score (higher = more potent) was -0.0827.

Another experiment deals with CBWD3. Described as above. Conditions: shRNA.
With TCTTCTGGAACCAAGTCTGTTT, the sensor-assay potency score (higher = more potent) is -0.303. Take TTATTATCCAATCCTTTTGATA: the sensor-assay potency score (higher = more potent) was -1.04. For the sequence TTATCCAATCCTTTTGATAAGA, the sensor-assay potency score (higher = more potent) is -1.37. In turn, TTACATCTTCTTCTGGAACCAG displayed a sensor-assay potency score (higher = more potent) of 0.201. Regarding TTTATTATCCAATCCTTTTGAT, the sensor-assay potency score (higher = more potent) was -0.0523. As for TATTATCCAATCCTTTTGATAA, the sensor-assay potency score (higher = more potent) is -1.72. As for TTGTCGTTCTTAATTTCTTTAC, the sensor-assay potency score (higher = more potent) is -1.76. As for TTTATGGATCTAATTGTCGTTC, the sensor-assay potency score (higher = more potent) is -0.438. On to TACATCTTCTTCTGGAACCAAG, for which the sensor-assay potency score (higher = more potent) is -0.337.

Another experiment deals with CBX5. Described as above. The note with it: shRNA.
In the case of TCACATTAGCTTCTTTTGCAAG, the sensor-assay potency score (higher = more potent) is -1.01.

Consider TAAAATGCTATCACAATTTGTG, for which the sensor-assay potency score (higher = more potent) is -0.0381. The sequence TAGATATTCCACTTGTCCCTTA came in with a sensor-assay potency score (higher = more potent) of 0.296. Still for that read-out and setting: under TTAGATTTGATGTCATCGGCAC stands 0.364; under TTTTAGATTTGATGTCATCGGC, -0.344. The same measure, in the same setting: the result for TTACTTTCTGACTTCTCCCTGG reads 0.106. Regarding TTTAGATTTGATGTCATCGGCA, the sensor-assay potency score (higher = more potent) is -0.103. TTTGATGTCATCGGCACTGTTT: the sensor-assay potency score (higher = more potent) is -0.553. As for TATACTTTTTCATAAATTCAGA, the sensor-assay potency score (higher = more potent) is -1.38. On the same count and under the same terms, under TAAATTCAGAAATTAGCTCAGG stands -0.159; under TTAGGAACATTAAATCACCACA, -0.835.

On to TTAAATCACCACAGGAATCTGT, for which the sensor-assay potency score (higher = more potent) was -0.0279.

The target of a further experiment is CBX7. The description is as above. The note with it: shRNA.
On to TTCCGCACGCGCTTCTTCCGGA, for which the sensor-assay potency score (higher = more potent) was -0.445. In the case of TAGAGGAGAATGATAATGGTGG, the sensor-assay potency score (higher = more potent) turned out to be 0.263. With TACTCGACTTTACCCTTCCGCA, the sensor-assay potency score (higher = more potent) was -1.36. Turning to TCCACTTCACCAGATACTCGAC, the sensor-assay potency score (higher = more potent) was -1.35.

TAGTTCTTTGAAAGTGACCAGG: the sensor-assay potency score (higher = more potent) was -0.792. The same measure, in the same setting: the result for TTCTTTGAAAGTGACCAGGAAG reads -1.2. TCGTAGGCCATGACGAGGCGGG: the sensor-assay potency score (higher = more potent) is -0.996.

Take TTTAACTCCCAGAACCAGCTGC: the sensor-assay potency score (higher = more potent) was found to be 0.312. TCGATGGCTGTGGCTCTCCAGG: the sensor-assay potency score (higher = more potent) is -1.84. In the case of TGTACTTTGGGGGCCATCCTTT, the sensor-assay potency score (higher = more potent) is -1.24.

On to ATACATCACACAACTTAGCAGA, for which the sensor-assay potency score (higher = more potent) was -0.583.

For the sequence ATACTCGACTTTACCCTTCCGC, the sensor-assay potency score (higher = more potent) is -0.334.
